# Results from PubChem BioAssay (EPA / NIEHS).
# Records with an inconclusive call do not appear. Activity calls are given as the source filed them. The calls were made as follows, unless noted: active = hit-call score of the fitted dose curve at least 0.9, where 1 is the maximum; inactive = score below 0.9.
# How the values were obtained:
# [1] = CCTE_Mundy_HCI_Cortical_NOG_NeuriteLength: CCTE's Neurite Outgrowth Assay in rat cortical cells for Neurite Length, Mundy Lab (AID 2284213);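 also: neurites imaged about 48 to 50 h after chemical exposure began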
# In short: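 First, rat primary cortical cells were plated and, 2 h later, given test chemical as a 1/10 dilution. Finally, βIII-tubulin immunostaining enabled automated imaging of neurite length.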
# [2] = CCTE_Mundy_HCI_Cortical_Synap_Neur_Matur_NeuriteLength: CCTE's Synaptogenesis and Neurite Maturation Assay in rat cortical cells for Neurite Length, Mundy Lab (AID 2284214)
# In short: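 Cultures of rat primary cortical cells received chemical at DIV 7 and were fixed at DIV 12, after glial arrest with AraC at DIV 5. Neurite length was measured by automated imaging of MAP2 immunofluorescence.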
# [3] = CCTE_Mundy_HCI_Cortical_Synap_Neur_Matur_SynapseCount: CCTE's Synaptogenesis and Neurite Maturation Assay in rat cortical cells for Synapse Count, Mundy Lab (AID 2284218)
# In short: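 Cells were plated, allowed 2 hr to attach, treated with AraC at DIV 5, then exposed to chemicals from DIV 7 until DIV 12. After fixation and MAP2/synaptophysin immunolabelling, synapses per neuron were quantified by automated imaging against DMSO.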
# [4] = CCTE_Mundy_HCI_Cortical_Synap_Neur_Matur_NeuriteCount: CCTE's Synaptogenesis and Neurite Maturation Assay in rat cortical cells for Neurite Count, Mundy Lab (AID 2284222)
# In short: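 In this multiplexed morphology readout, rat primary cortical neurons are fixed at DIV 12 following dosing at DIV 7 and stained for MAP2, synaptophysin and nuclei. High-content image analysis yields neurite count.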
# [5] = CCTE_Mundy_HCI_Cortical_Synap_Neur_Matur_CellBodySpotCount: CCTE's Synaptogenesis and Neurite Maturation Assay in rat cortical cells for Cell Body Spot Count, Mundy Lab (AID 2284223)
# In short: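 Primary rat cortical cultures, AraC added at DIV 5; dosed DIV 7 through DIV 12 […]. Fixed, stained for MAP2 and synaptophysin with Hoechst; cell body-associated synaptophysin puncta per neuron counted by high-content imaging, loss vs DMSO.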
# [6] = CCTE_Mundy_HCI_hNP1_Pro_ResponderAvgInten: CCTE's Proliferation Assay in human neuroprogenitor cells, Mundy Lab (AID 2284224; active = hit-call score of the fitted dose curve at least 0.9, where 1 is the maximum;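 also: human neural progenitor cells hNP1 derived from WA09 embryonic stem cells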)
# In short: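 Human neuroprogenitors (hNP1, WA09 lineage) receive test chemical after 40 to 44 hours of attachment. A four-hour BrdU pulse begins twenty hours later, followed by fixation and high content imaging; signal is referenced to DMSO controls.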
# [7] = UKN2_HCS_IMR90_cell_viability: Viability Assessment in the University of Konstanz (UKN) Leist Lab Neural Crest Cell Migration Assay in human induced IMR90 Pluripotent Stem Cells (UKN2) (AID 2284233);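 also: viability of neural crest cells differentiated from IMR90 iPSC measured by calcein-AM fluorescence imaging; cells exposed to compound for 24 h after a 24 h migration phase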
# In short: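 cMINC format, iPSC-derived neural crest (IMR90); 24 h migration (EGF/FGF, N2-S), then 24 h toxicant. Calcein-AM/H-33342 stain 30 min; fluorescence intensity by HCS; DMSO-normalised, bidirectional fitting.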
# [8] = CCTE_Mundy_HCI_Cortical_NOG_NeuronCount: CCTE's Neurite Outgrowth Assay in rat cortical cells for Neuron Count, Mundy Lab (AID 2284236; active = hit-call score of the fitted dose curve at least 0.9, where 1 is the maximum;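 also: neurons counted by imaging betaIII-tubulin and Hoechst stained cortical cells; cells exposed to compound for about 48 hours before fixation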)
# In short: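 Read-out: neuron number by high-content imaging of betaIII-tubulin (Alexa Fluor-488) and Hoechst-labelled rat primary cortical cells.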
# [9] = CCTE_Mundy_HCI_Cortical_NOG_BPCount: CCTE's Neurite Outgrowth Assay in rat cortical cells for Branch Point Count, Mundy Lab (AID 2284237);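 also: branch points counted about two days after chemical exposure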
# In short: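 Measured 50.33 h after dosing, this morphology endpoint uses rat primary cortical cultures labelled for betaIII-tubulin. Branch points are quantified by high-content imaging, with DMSO as negative control and baseline.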
# [10] = CCTE_Mundy_HCI_hNP1_Casp3_7: CCTE's Caspase-Glo 3/7 Assay in human neuroprogenitor cells for Apoptosis, Mundy Lab (AID 2284240)
# In short: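 Neuroepithelial-lineage stem cells from WA09 embryonic cells were treated with chemicals after 40–44 h of culture. Twenty-four hours later, caspase-3/7 activation was detected luminescently after a 30 min room-temperature reagent step, with DMSO as baseline.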
# [11] = CCTE_Mundy_HCI_hNP1_CellTiter: CCTE's Cell Titer-Glo 2 Assay in human neuroprogenitor cells for Viability, Mundy Lab (AID 2284241; active = hit-call score of the fitted dose curve at least 0.9, where 1 is the maximum)
# In short: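 Measures ATP content in human neural progenitors derived from WA09 embryonic cells. Read-out at 26.5 hours after dosing, with DMSO serving as the negative control and baseline.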
# [12] = CCTE_Mundy_HCI_Cortical_Synap_Neur_Matur_NeuronCount: CCTE's Synaptogenesis and Neurite Maturation Assay in rat cortical cells for Neuron Count, Mundy Lab (AID 2284242; active = hit-call score of the fitted dose curve at least 0.9, where 1 is the maximum;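 also: neuron number from Hoechst nuclei and MAP2 staining by high-content imaging; hits reduce neuron count versus DMSO baseline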)
# In short: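 Cortical cells from rat are plated, treated with AraC at DIV 5, and exposed to test chemicals with a media change at DIV 7. At DIV 12 they are fixed and immunostained (MAP2, synaptophysin), and imaged neuron counts are compared against DMSO controls.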
# [13] = IUF_NPC2a_radial_glia_migration_120hr: Leibniz Research Institute for Environmental Medicine (IUF) 120-hour Neural Progenitor Cell Migration Assay for Radial Glia Migration (NPC2a) (AID 2284298)
# In short: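 Human fetal-cortex neural progenitor spheres (0.3 mm) plated on poly-D-lysine/laminin in N2 differentiation medium, exposed 120 h at 37C with half-medium renewal at day 3. Radial glia migration distance (um) measured from Hoechst-stained nuclei images; DMSO baseline.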
# [14] = IUF_NPC2a_radial_glia_migration_72hr: Leibniz Research Institute for Environmental Medicine (IUF) 72-hour Neural Progenitor Cell Migration Assay for Radial Glia Migration (NPC2a) (AID 2284299)
# In short: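 Single 0.3 mm neurospheres were plated per well in N2 differentiation medium and exposed from the start of differentiation. After 72 hours, brightfield images were taken and radial glia migration from the sphere core edge was measured manually in four directions, averaged per well.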
# [15] = IUF_NPC2b_neuronal_migration_120hr: Leibniz Research Institute for Environmental Medicine (IUF) 120-hour Neural Progenitor Cell Migration Assay for Neuron Migration (NPC2b) (AID 2284300)
# In short: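 0.3 mm hNPC spheres on poly-D-lysine/laminin in N2 differentiation medium exposed 120 h, half-medium refresh day 3; 7 concentrations, DMSO max 0.1%. Neuron (TUBB3) distance from sphere core by ICC imaging, normalised to radial glia migration.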
# [16] = IUF_NPC3_neuronal_differentiation_120hr: Leibniz Research Institute for Environmental Medicine (IUF) 120-hour Neuronal Differentiation Assay (NPC3) (AID 2284301)
# In short: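 Neuronal differentiation of primary human neural progenitors measured by high-content imaging: percent TUBB3+ of Hoechst+ nuclei within migrated area at 120 h, seven-point serial dilution plus solvent control, gain or loss relative to DMSO.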
# [17] = IUF_NPC4_neurite_length_120hr: Leibniz Research Institute for Environmental Medicine (IUF) 120-hour Neuronal Morphology Assay for Neurite Length (NPC4) (AID 2284302)
# In short: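 Neurons from differentiating human fetal neural progenitor spheres are scored for average neurite length after five days of compound exposure. Fitting uses DMSO as negative control.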
# [18] = IUF_NPC5_oligodendrocyte_differentiation_120hr: Leibniz Research Institute for Environmental Medicine (IUF) 120-hour Oligodendrocyte Differentiation Assay (NPC5) (AID 2284304; active = hit-call score of the fitted dose curve at least 0.9, where 1 is the maximum;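 also: primary human fetal neural progenitor spheres plated to migrate and differentiate; share of O4-positive cells among Hoechst nuclei found by CNN image analysis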)
# In short: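 Human fetal neural progenitor spheres (0.3 mm) plated on poly-D-lysine/laminin in N2 differentiation medium and exposed for 120 h at 7 concentrations, with half-medium renewal at day 3. O4-positive cells identified by CNN, expressed as percent of Hoechst nuclei.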
# [19] = IUF_NPC4_neurite_area_120hr: Leibniz Research Institute for Environmental Medicine (IUF) 120-hour Neuronal Morphology Assay for Neurite Area (NPC4) (AID 2284305; active = hit-call score of the fitted dose curve at least 0.9, where 1 is the maximum)
# In short: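 Endpoint at 120 h: automated imaging of TUBB3/Hoechst-stained differentiating human neural progenitor spheres, neurite area per neuron from skeletonization. DMSO solvent control, not above 0.1%, set the baseline; medium was half-replaced on day 3.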
# [20] = IUF_NPC2-5_cytotoxicity_72hr: Cytotoxicity Assessment at 72 hours in the Leibniz Research Institute for Environmental Medicine (IUF) Neural Progenitor Cell Migration and Differentiation Assay for Cytotoxicity (NPC2-5) (AID 2284306; active = hit-call score of the fitted dose curve at least 0.9, where 1 is the maximum;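 also: LDH release into supernatant measured by resorufin fluorescence marking membrane damage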)
# In short: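 Primary human neural progenitor spheres migrate and differentiate on laminin. Compound is present from the start of differentiation, with DMSO kept at or below 0.1%. At 72 h, supernatant LDH is quantified fluorometrically, with values fitted in the positive direction.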
# [21] = IUF_NPC2-5_cytotoxicity_120hr: Cytotoxicity Assessment at 120 hours in the Leibniz Research Institute for Environmental Medicine (IUF) Neural Progenitor Cell Migration and Differentiation Assay (NPC2-5) (AID 2284307; active = hit-call score of the fitted dose curve at least 0.9, where 1 is the maximum;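 also: LDH released into supernatant as membrane damage marker via resorufin fluorescence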)
# In short: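 Human fetal (GW 16-19) neural progenitor spheres (0.3 mm) plated on poly-D-lysine/laminin in N2 differentiation medium, exposed 120 h with half-medium renewal at day 3; 7 concentrations plus solvent control, DMSO ≤0.1%. LDH release in supernatant read by resorufin fluorescence.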
# [22] = IUF_NPC2-5_cell_number_120hr: Cell Number Assessment at 120 hours in the Leibniz Research Institute for Environmental Medicine (IUF) Neural Progenitor Cell Migration and Differentiation Assay (NPC2-5) (AID 2284308);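 also: count of Hoechst-stained nuclei in migration zone around plated human neural progenitor spheres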
# In short: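 Human fetal neural progenitor spheres (0.3 mm) plated on poly-D-lysine/laminin in N2 differentiation medium, exposed five days across 7 concentrations with half-medium refresh at day 3. Hoechst-positive nuclei counted in migration area at 120 h, relative to DMSO.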
# [23] = IUF_NPC2-5_viability_120hr: Viability Assessment at 120 hours in the Leibniz Research Institute for Environmental Medicine (IUF) Neural Progenitor Cell Migration and Differentiation Assay (NPC2-5) (AID 2284312)
# In short: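 Human fetal (GW 16-19) neural progenitor spheres of 0.3 mm were plated on poly-D-lysine/laminin in N2 differentiation medium and exposed from day 0 for 120 h, with half-medium refresh at day 3. Viability was read as alamar blue resazurin-to-resorufin fluorescence against DMSO.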
# [24] = CCTE_Mundy_HCI_iCellGluta_NOG_NeuriteLength: CCTE's Neurite Outgrowth Assay in iCellGluta cells for Neurite Length, Mundy Lab (AID 2284318; active = hit-call score of the fitted dose curve at least 0.9, where 1 is the maximum)
# In short: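 Automated high-content imaging of betaIII-tubulin (Alexa Fluor-488) and Hoechst-stained cells gave neurite length, normalized to the DMSO baseline.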
# [25] = IUF_NPC1_cytotoxicity_72hr: Cytotoxicity Assessment at 72 hours in the Leibniz Research Institute for Environmental Medicine (IUF) Neural Progenitor Cell Proliferation Assay (NPC1) (AID 2284332; active = hit-call score of the fitted dose curve at least 0.9, where 1 is the maximum;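 also: rising LDH signal means more cytotoxicity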)
# In short: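 Membrane-integrity loss is scored from LDH released into the medium, detected as resorufin fluorescence, with activity fitted upward relative to baseline. Test material stays on human fetal-derived progenitor spheres for 72 h.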
# [26] = CCTE_Mundy_HCI_iCellGluta_NOG_NeuriteCount: CCTE's Neurite Outgrowth Assay in iCellGluta cells for Neurite Count, Mundy Lab (AID 2284342; active = hit-call score of the fitted dose curve at least 0.9, where 1 is the maximum;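 also: chemical exposure about 48 hours starting 2 hours after plating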)
structure (smiles),measurement,setting,value
CC(CNC(=S)[S-])NC(=S)[S-].[Zn+2] (stereo unspecified),AC50,[1],27.6 µM (active)
same,AC50,[2],50 µM (active)
same,AC50,[3],50 µM (active)
same,AC50,[4],76.9 µM (active)
same,outcome,[5],inactive
same,outcome,[6],inactive
same,outcome,[7],inactive
same,AC50,[8],19.2 µM (active)
same,AC50,[9],22.2 µM (active)
same,AC50,[10],11.1 µM (active)
same,outcome,[11],inactive
same,AC50,[12],82.3 µM (active)
same,AC50,[13],12.5 µM (active)
same,outcome,[14],inactive
same,outcome,[15],inactive
same,outcome,[16],inactive
same,AC50,[17],50 µM (active)
same,outcome,[18],inactive
same,AC50,[19],39.2 µM (active)
same,AC50,[20],60.5 µM (active)
same,AC50,[21],9.92 µM (active)
same,AC50,[22],50 µM (active)
same,outcome,[23],inactive
same,AC50,[24],13 µM (active)
same,outcome,[25],inactive
same,AC50,[26],21.2 µM (active)
